For one test, the system named is T1, MEK1.
T1 construct: gene MAP2K1

A further test concerns T2, MEK2.
T2 construct: gene MAP2K2

For the next test, the system named is T3, MEK6.
T3 construct: gene MAP2K6

The next test has as its system T4, MINK.
T4 construct: gene MINK1

The test system of the next test is T5, MLK1.
T5 construct: gene MAP3K9

Another test concerns T6, MRCKB.
T6 construct: gene CDC42BPB

The test system of another test is T7, MST1.
T7 construct: gene STK4

The test system of a further test is T8, MST3.
T8 construct: gene STK24

A further test deals with T9, NDR1.
T9 construct: gene STK38

Consider 19 compounds from article PMC5540273 (PLoS ONE, 2017).
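Further: kd values determined as follow-up on hits from a single-replicate KINOMEscan panel screen.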

Turning to `COc1cccc(NC(=O)NC2CCN(c3ccnc(Nc4ccc(F)cc4)n3)C2)c1` (stereo not shown) [GSK1379721], the Kd with MAP4K4 and with MAP4K5 was > 10 µM throughout. `COc1ccccc1CNC(=O)c1cc(C(=O)c2ccccc2C)c[nH]1` [GSK364507]: in the test on MARK1, the equilibrium dissociation constant (Kd) is > 10 µM. Turning to `Cc1ccc(NC(=O)Nc2cccc(Cl)c2)cc1-c1ccc(C(=O)Nc2ccncc2)cc1` [GSK1398468], the Kd with MEK1 and in the test with MYO3A was > 10 µM in each case.

Consider `Cc1cccc(-c2nc(Nc3cccc(C(N)=O)c3)c3ccccc3n2)n1` [GW876019], for which the Kd with MEK1 is > 10 µM.

With `Fc1cc(Cl)ccc1Nc1ccnc2cc(-c3ccc(CN4CCCCC4)o3)ccc12` [GW560116], the Kd in the test on MEK2 was > 10 µM. With `CCCc1ccc(S(=O)(=O)NC2CCN(c3ccnc(Nc4ccc(F)cc4)n3)C2)cc1` (stereo not shown) [GSK1379715], in the test on MEK6, the Kd was > 10 µM. Same read-out and setting: next, `CCn1c(-c2ccccn2)nc2cnccc21` [SB-736398]: > 10 µM.

`Cc1ccc(-c2cc(-c3c[nH]nc3-c3ccccn3)ccn2)cc1` [GW684088] had a Kd in the test with MINK of 0.061 µM. In the test on MKNK2, `Cc1ccc(NC(=O)Nc2cc(C(C)(C)C)nn2-c2ccccc2)cc1` [GSK1014915] displayed a Kd of 0.37 µM.

In the case of `NC(=O)c1nnc2ccccc2c1N`, the Kd in the test on MLK1 is > 10 µM; in the test on NEK10 it was 0.43 µM.

`COc1ccc2nc(-c3cccc(C)n3)nc(Nc3ccncc3)c2c1` [GSK204919] returned a Kd with MRCKB of 0.52 µM.

In the test on MRCKB, `Cc1cccc(-c2nc(C)cc(Nc3ccncc3)n2)n1` [GSK257997] gave an equilibrium dissociation constant (Kd) of 0.58 µM. As for `Fc1cc(Cl)ccc1Nc1ccnc2cc(I)ccc12` [GW551191], in the test with MST1R, the Kd is > 10 µM. For the compound `O=C1NC(=O)C(N2CCc3ccccc32)=C1c1ccccc1Cl` [SB-373598], the dissociation constant (Kd) in the test on MST1 is > 10 µM. `Nc1ncnc2[nH]c(-c3ccccc3)nc12` [AH5015]: the Kd with MST1 was > 10 µM.

In the case of `CS(=O)(=O)c1ccc(-c2c(-c3ncn[nH]3)sc(N3CCOCC3)c2C#N)cc1`, in the test with MST3, the Kd was > 10 µM. Take `CSc1nn2c(=O)cc(N3CCOCC3)nc2n1Cc1cccc(C(F)(F)F)c1C` [GSK2363608]: the dissociation constant (Kd) with MST4 was > 10 µM. In the test with MYLK4, `COc1cc2ncn(-c3cc(OCC4CCCO4)c(C(N)=O)s3)c2cc1OC` (stereo not shown) [GSK204607] yielded a dissociation constant Kd of 0.5 µM. On to `CC(C)(C)c1ccc(C(=O)Nc2cn3cc(Cl)ccc3n2)cc1`, for which the Kd in the test on NDR1 was > 10 µM.

One may read the Kd as the constant that tells how readily two partners part at equilibrium. Lower therefore signals a tighter complex.
